# About 79,000 compounds went through this panel and 15% of them were active in at least one assay; those are over-represented in the sample as a whole. A number with no mark means an inactive call. The source made the active and inactive calls. Rule as the data show it: active = growth inhibition above about 70%; inactive = the rest.
# Experiments:
# [1] = NCI Yeast Anticancer Drug Screen. Data for the rad50 strain (AID 155);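 also: 0% = growth of vehicle-only cultures of the same strain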; conditions: S. cerevisiae rad50 strain growth inhibition, stronger effect = higher value
# How it was run: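 Relative growth inhibition (compound vs vehicle) was measured in yeast with a defined repair-gene alteration.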
# [2] = NCI Yeast Anticancer Drug Screen. Data for the mec2-1 strain (AID 157); conditions: S. cerevisiae mec2-1 strain, stronger effect = higher value
# How it was run: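 Vehicle-treated cultures served as reference for growth inhibition of compound-exposed mec2-1 yeast.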
# [3] = NCI Yeast Anticancer Drug Screen. Data for the sgs1 mgt1 strain (AID 161);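 also: 0% = growth of cultures given vehicle only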; conditions: S. cerevisiae sgs1 mgt1 strain, stronger effect = higher value
# How it was run: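 Inhibition of yeast growth, normalised to vehicle-treated controls, is reported for a strain bearing genetic alterations in DNA damage repair.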
# [4] = NCI Yeast Anticancer Drug Screen. Data for the cln2 rad14 strain (AID 165);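 also: 0% = growth equal to vehicle treated cultures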; conditions: S. cerevisiae cln2 rad14 strain, stronger effect = higher value
# How it was run: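 Each compound was tested on cln2 rad14 yeast. Inhibition of growth was calculated against vehicle-exposed controls.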
# [5] = NCI Yeast Anticancer Drug Screen. Data for the bub3 strain (AID 167); conditions: S. cerevisiae bub3 mutant strain, stronger effect = higher value
# How it was run: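 Screening used yeast with an engineered genetic alteration affecting cell cycle control. Compound-exposed cultures were compared with vehicle cultures, and reduced growth was taken as inhibition.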
# [6] = NCI Yeast Anticancer Drug Screen. Data for the mlh1 rad18 strain (AID 175); conditions: S. cerevisiae mlh1 rad18 strain growth inhibition, stronger effect = higher value
# How it was run: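 Vehicle-treated cultures served as the reference for growth inhibition in a yeast strain carrying DNA damage repair alterations exposed to each compound.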
# [7] = at 5.0 µM (retest, dose inferred, filed as 0.5)
# [8] = at 50.0 µM (retest, dose inferred, filed as 5.0)
Compound,"growth inhibition [1, 7]","growth inhibition [1, 8]",growth inhibition ([1]; at 50.0 µM),"growth inhibition [2, 7]","growth inhibition [2, 8]",growth inhibition ([2]; at 50.0 µM),"growth inhibition [3, 7]","growth inhibition [3, 8]",growth inhibition ([3]; at 50.0 µM),"growth inhibition [4, 7]","growth inhibition [4, 8]",growth inhibition ([4]; at 50.0 µM),"growth inhibition [5, 7]","growth inhibition [5, 8]",growth inhibition ([5]; at 50.0 µM),"growth inhibition [6, 7]","growth inhibition [6, 8]",growth inhibition ([6]; at 50.0 µM)
Nc1nc(-c2ccccn2)cc2c(Cl)cccc12,12%,90% (active),-2.3%,23%,96% (active),-22.1%,21%,92% (active),11.7%,13%,75% (active),3.7%,-8%,91% (active),17.6%,34%,96% (active),8.75%
CN(Cc1ccccc1)C(c1ccccc1)C(O)C(O)(c1ccccc1)c1ccccc1 (stereo not given),-10%,40%,85.2% (active),10%,78% (active),58.2%,-3%,70% (active),87.3% (active),-26%,16%,19.7%,-9%,58%,30.4%,18%,81% (active),72.5% (active)
O=C1OC(c2ccccc2)(c2ccc(-c3ccccc3O)cc2)c2ccccc21 (stereo not given),87% (active),90% (active),94.2% (active),71% (active),92% (active),95.1% (active),89% (active),93% (active),93% (active),60%,90% (active),92.9% (active),61%,90% (active),95.1% (active),92% (active),91% (active),93.5% (active)
O=C1CC(=Nc2ccc([N+](=O)[O-])cc2)NN1c1c(Cl)cc(Cl)cc1Cl,-20%,47%,90.7% (active),-24%,69%,92% (active),-15%,96% (active),92.7% (active),-15%,57%,89.4% (active),-24%,95% (active),91.7% (active),-65%,89% (active),89.5% (active)
CCN(CC)CCOc1ccc(C(=C2CCCCC2)c2ccc(OCCN(CC)CC)cc2)cc1,34%,34%,84.8% (active),31%,31%,41%,31%,31%,89.1% (active),31%,31%,77% (active),31%,31%,76.8% (active),28%,28%,78.5% (active)
COC(=O)C1=C(/C=C/C(C)=O)NC(C)=C(C(=O)OC(C)C)C1c1ccccc1Cl (stereo not given),40%,95% (active),49.3%,34%,97% (active),62.5%,37%,96% (active),24.5%,65%,95% (active),33.5%,40%,97% (active),41.2%,34%,95% (active),51.4%
CCCCCCCCCCCCCCCC(=O)N1CC[N+](C)(C)CC1,34%,99% (active),99.3% (active),5%,100% (active),99.6% (active),73% (active),99% (active),60%,5%,99% (active),98.2% (active),16%,99% (active),99.2% (active),-34%,99% (active),99.5% (active)
OCCCCCCCCCl,0%,10%,35.5%,-6%,6%,21.6%,1%,9%,45.1%,8%,5%,35.9%,-3%,0%,-24.9%,-1%,9%,14.1%
CC(=O)N(C1=C(Cl)C(=O)c2ccccc2C1=O)c1ccc([N+](=O)[O-])cc1,98% (active),98% (active),99.2% (active),99% (active),99% (active),99.2% (active),98% (active),100% (active),99.5% (active),96% (active),97% (active),99.5% (active),99% (active),98% (active),98.6% (active),98% (active),99% (active),99% (active)
Cc1cc(NCCCN(C)C)c2cc3ccc4cccc5ccc(c2n1)c3c45,1%,54%,95.2% (active),-12%,23%,90.4% (active),-3%,47%,94.8% (active),-2%,25%,63.8%,-2%,20%,94.5% (active),-2%,58%,97.3% (active)
CCCCC1=NCCc2c1cc1c([nH]c3ccccc31)c2C,-3%,57%,9.2%,-19%,7%,46.2%,-8%,85% (active),52.5%,-1%,26%,48%,-3%,35%,76% (active),3%,97% (active),56.4%
Clc1ccc(SSN2CCCCC2)cc1,2%,65%,89% (active),-1%,45%,80.3% (active),2%,82% (active),87.8% (active),6%,17%,7.1%,-1%,70% (active),77.7% (active),3%,84% (active),88.4% (active)
O=C(O)CC1c2ccc3ccccc3c2CCC1c1ccccc1 (stereo not given),74% (active),99% (active),99.6% (active),44%,99% (active),99.6% (active),68%,99% (active),99.7% (active),34%,99% (active),99.5% (active),30%,99% (active),99.5% (active),78% (active),99% (active),99.5% (active)
Cc1c2cnccc2c(C)c2c1sc1ccccc12,92% (active),88% (active),96.5% (active),80% (active),96% (active),73.5% (active),87% (active),96% (active),90.2% (active),65%,91% (active),75.5% (active),56%,93% (active),81.3% (active),96% (active),92% (active),97.7% (active)
CCCC/C=C1\CCC(CN2CCCCC2)C1=O (stereo not given),44%,70% (active),89.2% (active),40%,60%,69.8%,75% (active),96% (active),85.3% (active),59%,75% (active),77.2% (active),84% (active),98% (active),67.2%,56%,83% (active),88% (active)
CN(C)c1cc(N(C)C)c2cc(-c3ccccc3)sc2n1,11%,98% (active),75.7% (active),3%,99% (active),17.2%,5%,95% (active),94.6% (active),-11%,82% (active),7.65%,-5%,93% (active),64%,1%,94% (active),63%
CCN(CC)CCCC(C)Nc1cc(O)c2c(c1O)C(=O)c1ccccc1C2=O (stereo not given),96% (active),98% (active),98.8% (active),95% (active),99% (active),98.5% (active),98% (active),99% (active),98.8% (active),53%,98% (active),97.2% (active),95% (active),98% (active),97.8% (active),94% (active),98% (active),98.8% (active)
O=C1C(=O)c2ccccc2C=C1Br,50%,99% (active),99% (active),91% (active),99% (active),99.2% (active),75% (active),99% (active),99.2% (active),67%,99% (active),98.2% (active),93% (active),99% (active),98.7% (active),85% (active),99% (active),98.8% (active)
CC(C)C1(Cl)CCC2C3(C)CCCC(C)(C(=O)O)C3CC(Cl)C2(Cl)C1Cl (stereo not given),3%,75% (active),80.8% (active),5%,78% (active),74.9% (active),17%,61%,70% (active),-12%,84% (active),95.8% (active),14%,79% (active),72.5% (active),-15%,78% (active),86.7% (active)
Oc1c(Br)cc(Cl)cc1Br,-4%,98% (active),93.5% (active),5%,99% (active),98% (active),4%,99% (active),86.5% (active),-11%,98% (active),90.5% (active),-6%,97% (active),96% (active),3%,96% (active),97.5% (active)
